Data on 94 compounds can be found in ChEMBL document CHEMBL1157539, “Thousands of chemical starting points for antimalarial lead identification” (Nature, 2010).

SMILES strings stand for the structures. In all, about 13,000 compounds were measured (“IFI”: median about 4, highest 2% from about 17 on). What follows is part of a selection rich in the highest values, with near analogues and random picks from the rest.

The assay in a line: GSK_TCMDC: Inhibition Frequency Index (IFI). The number of non-kinase HTS assays where a compound showed > 50 % inhibition, expressed as a percentage of the number of such assays in which the compound was tested. The class given is functional.
On to `CCCCOc1cc2c(cc1OCC)C(C=Cc1ccc(Cl)cc1Cl)=NCC2`, for which the IFI came out at 6.67%.

Compound `NC(=O)CCC(NC(=O)CNC(=O)Nc1cccc(C(F)(F)F)c1)C(=O)O` (centres undefined) displayed an IFI of 19.9%.

In the case of `O=S(=O)(NCCN1CCCC1)c1ccc(-c2cccc(CNCc3ccsc3)c2)s1`, the IFI was 6.9%.

In the case of `CC(CN1CCN(C)CC1)C(=O)Nc1ccc(-c2cccc(-c3nc4ccccc4[nH]3)c2)cc1` (centres undefined), the IFI was 4.59%.

Take `CC(=O)Nc1ccc(C(=O)Nc2cccc(-c3cccc(-c4nc5cc(C(F)(F)F)ccc5[nH]4)c3)c2)cn1`: the IFI is 3.7%.

`Cc1cccc2nc(-c3ccc(-c4ccc(CN5CC(C)OC(C)C5)cc4)cc3)[nH]c12` (centres undefined) gave an IFI of 6.94%.

`O=C(NCCc1ccccc1)[C@H](Cc1ccccc1)Nc1ccnc(NCC2CCCCC2)n1` displayed an IFI of 20.4%.

In turn, `Cc1nc(Nc2ccc(F)cc2)nc(N2CCc3cc(O)ccc3C2C)c1C` (centres undefined) displayed an IFI of 8.63%.

`COc1ccc(CNCCc2cccs2)cc1-c1cccc(S(=O)(=O)NCCN2CCCC2)c1`: the IFI worked out at 9.8%.

For `COc1cc(C)nc2ccc(NC(=O)Nc3ccc([N+](=O)[O-])cc3C)cc12`, the IFI turned out to be 3.01%.

Consider `NC1=NC2(CCCCC2)N(OCCCCCCc2ccccc2)C(N)=N1`, for which the IFI is 23.9%.

`CCc1c(CCNCCCCCCNCCc2ccc(OC)c(OC)c2CC)ccc(OC)c1OC` returned an IFI of 6.47%.

In turn, `Cc1ccc(CNC(=O)[C@H](Cc2ccccc2)Nc2ccnc(NCC3CCCCC3)n2)cc1` gave an IFI of 11.1%.

With `COc1ccc2c(=NN=Cc3ccc(OC)c4ccccc34)cc(C)[nH]c2c1`, the IFI was found to be 2.14%.

In turn, `COc1ccc(CON2C(=N)N=C(N)NC2(C)C)cc1OC` showed an IFI of 1.47%.

`CCCCCCCCNCc1c(O)ccc2ccccc12` yielded an IFI of 7.69%.

In turn, `CN(C)c1ccc(OCCCCCCOc2ccccc2)cc1` gave an IFI of 0.72%.

The compound `CCCCCCC1(C)N=C(N)N=C(N)C1c1ccc(Cl)c(Cl)c1` (centres undefined) gave an IFI of 2.78%.

The compound `Cc1cccc2nc(-c3cccc(-c4cccc(CN5CCCC5CN)c4)c3)[nH]c12` (centres undefined) had an IFI of 4.95%.

The compound `Fc1ccc2[nH]cc(CCNCc3ccc(-c4cccc(-c5nc6ccccc6[nH]5)c4)cc3)c2c1` yielded an IFI of 17.8%.

The compound `CN(Cc1cccc(F)c1)C1CCN(c2cc(NC(=O)c3ccc(F)cc3)ccn2)CC1` displayed an IFI of 0%.

On to `Nc1nc(N)c2cc(C(F)(F)F)ccc2n1`, for which the IFI was determined as 1.65%.

Consider `Oc1ccc(CCNc2nc(NCCCOc3ccccc3-c3ccc(F)cc3)nc(N3CCNCC3)n2)cc1`, for which the IFI came out at 13.8%.

In turn, `CCn1c(-c2nonc2N)nc2c(-c3cccc(NC(=O)NCc4ccccc4)c3)ncc(OCCCN)c21` gave an IFI of 12.9%.

`CCNc1cc(C(=O)N[C@@H](Cc2ccccc2)[C@H](O)CNC(C)Cc2cccc(Cl)c2)cc(N2CCCCS2(=O)=O)c1` (some centres undefined) had an IFI of 4.9%.

For the compound `COc1ccc(NS(=O)(=O)c2cccc(C(=O)Nc3ccc(C(F)(F)F)cc3)c2)cc1N1CCN(CC(C)C)CC1`, the IFI stood at 2.84%.

The compound `NC(=O)C1CCN(Cc2ccc(-c3ccc(-c4nc5cc(F)ccc5[nH]4)cc3)cc2)CC1` had an IFI of 4.72%.

`CCN(CC)CCN(Cc1ccc(-c2ccc(C(F)(F)F)cc2)cc1)C(=O)Cn1c(CCc2cccc(F)c2F)nc(=O)c2ccccc21` displayed an IFI of 8.39%.

`COc1ccc2ncc(F)c(CCN3CC(O)C(CNCc4ccccc4)C3)c2n1` (centres undefined) gave an IFI of 2.94%.

`Cc1sc(NC(=O)c2ccc([N+](=O)[O-])cc2Cl)c(C(N)=O)c1C` displayed an IFI of 0.75%.

In the case of `O=C(Cn1c(SCc2cccc(F)c2F)cc(=O)c2ccccc21)N(CCCn1ccnc1)Cc1ccc(-c2ccc(C(F)(F)F)cc2)cc1`, the IFI was 2.17%.

The compound `Cc1cccc(CNc2nc(C)cc(N[C@@H](CC(C)C)C(=O)NCc3cccc(F)c3)n2)c1` gave an IFI of 9.52%.

As to `Cc1cc(-c2cccc(CNC3CCN(C)CC3)c2)ccc1S(=O)(=O)NC1CCC1`, the IFI came out at 7.48%.

Compound `Cc1ccc(Nc2cc(C)nn2-c2nc(C)cc(O)n2)cc1` came in with an IFI of 12.3%.

Compound `OCCN1CCN(Cc2ccc(-c3cccc(-c4nc5cc(F)ccc5[nH]4)c3)cc2)CC1` registered an IFI of 3.92%.

`O=C(/C=C/c1ccc(Cl)c(Cl)c1)NC1CCC(CN2CCC(c3nc4cccnc4[nH]3)CC2)CC1` (centres undefined) gave an IFI of 4.96%.

As for `COc1cc2ccccc2c(OC)c1CCNCCCCNCCc1c(OC)cc2ccccc2c1OC`, the IFI came to 14.5%.

Compound `O=S(=O)(NCCN1CCCC1)c1ccc(-c2cccc(CNCc3ccc(F)cc3)c2)s1` returned an IFI of 9.65%.

`CCCCCCN1CCCN(Cc2ccc(C(=O)Nc3ccc(CC)cc3)cc2)CC1`: the IFI is 13.5%.

`Cc1cc(N2CCCC2)nc(Nc2ccc(NC(=O)Nc3ccccc3)cc2)n1` returned an IFI of 16.2%.

`O=C(c1cc(C(=O)NC2CCCCC2)c(=O)n(C2CCCCC2)c1)c1cc(F)ccc1O` showed an IFI of 19.4%.

In turn, `Cc1cccc2nc(-c3cccc(-c4cccc(CNCc5ccc(S(C)(=O)=O)cc5)c4)c3)[nH]c12` gave an IFI of 8.65%.

Regarding `COc1cc(CNCCCCCCNCc2cc(OC)cc3ccccc23)c2ccccc2c1`, the IFI is 10.1%.

For the compound `FC(F)(F)COc1ccc(CCNCCCCNCCc2ccc(OCC(F)(F)F)c3ccccc23)c2ccccc12`, the IFI worked out at 20.3%.

For the compound `COc1cc2ccccc2cc1CCNCCCCNCCc1cc2ccccc2cc1OC`, the IFI came out at 14.8%.

With `CCCCCCCOc1ccc(NC(=O)Nc2ccc(Cn3ncc(N4CCCNCC4)c(Cl)c3=O)cc2)cc1`, the IFI was 19.1%.

`COc1cccc(CCNc2nc(NCc3ccccc3)c3cc(OC)c(OC)cc3n2)c1`: the IFI is 5.93%.

`Cc1cc(NC2CCN(Cc3ccccc3)CC2)nc(NCCCCc2ccccc2)n1` registered an IFI of 10.6%.

Compound `N=C(NCCCCC1CCCCC1)c1cccc(C(=N)NCCCCC2CCCCC2)n1` came in with an IFI of 19.9%.

`CCCCOc1c(CNCCCCCCNCc2ccc3ccccc3c2OCCCC)ccc2ccccc12` registered an IFI of 16.6%.

For `O=C(NCCc1ccccc1)N(Cc1ccc(-c2cccc(CN3CCNCC3)c2)cc1)C1CCN(Cc2ccccc2)CC1`, the IFI turned out to be 6.67%.

The compound `Oc1ccc(CCNCCCCCCNCCc2ccc(Br)cc2)cc1O` displayed an IFI of 5.15%.

`CC1(CCc2ccccc2)N=C(Nc2ccc(Cl)cc2)N=C(N)C1c1ccc(Cl)c(Cl)c1` (centres undefined) had an IFI of 26.6%.

Turning to `COc1cc2nc(N3CCC(CNCc4ccc(-c5ccc(C(F)(F)F)cc5)cc4)CC3)nc(N)c2cc1OC`, the IFI was 17.1%.

`CC1(C)N=C(N)N=C(Nc2ccc(Cl)cc2)N1` gave an IFI of 0.76%.

For the compound `CCCCNc1cc(NCCCC)c2c(n1)[nH]c1ccccc12`, the IFI was determined as 19.4%.

Take `O=C(Nc1ccc(Oc2ccc(OC(F)(F)F)cc2)cc1)c1ccco1`: the IFI was determined as 5.22%.

In turn, `O=C(Nc1cc(C(F)(F)F)cc(C(F)(F)F)c1)Nc1ccc(Cl)c(Cl)c1` came in with an IFI of 19.1%.

On to `COc1ccc(OCCCON2C(=N)N=C(N)NC2(C)C)cc1`, for which the IFI amounted to 2.88%.

Compound `Cc1ccc(NC(=O)Nc2ccc(Cl)cc2)cc1-c1cccc(C(=O)Nc2ccc(F)cc2)c1` registered an IFI of 15.9%.

`NC1=NC2(CCCCC2)N(OCCCCCCN2C(=O)c3ccccc3C2=O)C(N)=N1` showed an IFI of 1.43%.

Take `Cc1ccc(OCC2CCN(c3ncc(C(=O)NC4CC4)cc3Cl)CC2)cc1`: the IFI is 0%.

Compound `Cc1cc(SC(C)(C)C)cc2c(Cl)c(C(N)=O)cnc12` returned an IFI of 32.5%.

Take `C=CCOC(=O)N1CCC(CNCc2ccc(-c3cccc(-c4nc5cc(F)ccc5[nH]4)c3)cc2)C1` (centres undefined): the IFI is 2.91%.

`CCOc1ccc(CNCCCCCCNCc2ccc(OCC)c3ccccc23)c2ccccc12` came in with an IFI of 15.4%.

Consider `CC1(C)NC(N)=NC(=N)N1OCCCSc1ccccc1`, for which the IFI turned out to be 2.26%.

For the compound `CN(C)CCN(Cc1ccc(-c2ccc(CNCCc3ccccc3)cc2)nc1)C(=O)CCC1CCCC1`, the IFI worked out at 8.33%.

The compound `Cc1ccc(NC(=O)c2ccc(Cl)cc2)cc1-c1ccc(C(=O)Nc2ccncc2)cc1` showed an IFI of 15.5%.

Consider `COc1cc(C(=O)N2CCOC(CCN3CCC[C@H]3C(=O)Nc3ccccc3)(c3ccc(Cl)c(Cl)c3)C2)cc(OC)c1OC` (some centres undefined), for which the IFI worked out at 4.83%.

As to `COc1ccc2c(N/N=C/c3ccccc3[N+](=O)[O-])ccnc2c1`, the IFI is 3.62%.

On to `COc1ccc2c(c1CNCCCCCCNCc1c(OC)ccc3c1CCCC3)CCCC2`, for which the IFI was 11.9%.

For `Cc1cc(C)c2ncc(C(=O)O)c(O)c2c1`, the IFI turned out to be 1.46%.

For the compound `Cc1ccc2cc(NCCCCCCCCON3C(N)=NC(N)=NC34CCCCC4)ccc2n1`, the IFI was 11.6%.

Compound `Cc1cccc(CNc2nc(C)cc(N[C@@H](Cc3ccccc3)C(=O)NCc3cccc(F)c3)n2)c1` registered an IFI of 19.1%.

Turning to `CCN(CC)CCn1c(=N)n(CC(O)c2ccc(Cl)c(Cl)c2)c2ccccc21` (centres undefined), the IFI amounted to 6.52%.

`CC(=O)N1N=C(c2ccc(Cl)cc2)Sc2c1nc(-c1ccccc1)n2C(C)=O` gave an IFI of 0%.

Compound `CCOc1cc2ncnc(Nc3ccc(OCc4c(Cl)cccc4Cl)c(OC)c3)c2cc1OCC` showed an IFI of 0%.

As to `O=C(NC1CCC(N2CCC(O)(c3ccc(F)cc3)CC2)CC1)c1cc2ccccc2[nH]1` (centres undefined), the IFI was 1.54%.

On to `C/C=C/C=C/C1=NCCc2cc(OCCC)ccc21`, for which the IFI was 8.76%.

On to `CN(C)Cc1ccc(-c2cc3c(-c4ccc(CN(C)C)cc4)ccnc3[nH]2)cc1`, for which the IFI came to 0%.

`CCCCCCCNc1cc(C)nc2ccc(OC)cc12` returned an IFI of 7.3%.

For `Cc1cc(N[C@@H](Cc2ccccc2)C(=O)NCCOc2ccccc2)nc(NCCOc2ccccc2)n1`, the IFI was determined as 24.4%.

The compound `CCC(C)c1ccc(NC(=O)c2ccc(S(=O)(=O)Nc3ccc(OC)c(N4CCN(CC5CC5)CC4)c3)cc2)cc1` (centres undefined) came in with an IFI of 13.6%.

Turning to `CCN(CC)CCOc1ccc(NC(=O)c2oc3ccccc3c2C=Cc2ccccc2)cc1`, the IFI is 18.5%.

As to `CN1CCN(c2nsc3ccc(-c4ccc(OCCN5CCCC5)cc4)cc23)CC1`, the IFI turned out to be 12.2%.

Take `Cc1cc(N[C@@H](CC(C)C)C(=O)NCc2cccc(F)c2)nc(NCCc2ccccc2)n1`: the IFI came to 17.1%.

`OC(CNc1ccnc(Nc2ccccc2)n1)c1ccc(C(F)(F)F)cc1` (centres undefined) came in with an IFI of 8.08%.

`CC(C)(C)c1cc([N+](=O)[O-])cc(C(=O)Nc2ccccc2C(F)(F)F)c1O` displayed an IFI of 22.7%.

In turn, `Nc1nc2c(ncn2COC(COCc2ccccc2)COCc2ccccc2)c(=O)[nH]1.Nc1nc2ncn(COC(COCc3ccccc3)COCc3ccccc3)c2c(=O)[nH]1` returned an IFI of 0%.

For the compound `O=C(/C=C/c1ccc(Cl)c(Cl)c1)NCCCCCN1CCC(c2c[nH]c3c(-c4ccccc4)cccc23)CC1`, the IFI amounted to 8.09%.

As for `COc1ccc(O)c(-c2sc(N=C(N)N)nc2-c2ccccc2)c1`, the IFI was 8.09%.

Compound `COc1cccc(NC(=O)Cn2c(C)c(C#N)c3ccccc32)c1` gave an IFI of 0%.

For the compound `CC1(C)NC(=N)NC(=N)N1OCC=Cc1ccccc1`, the IFI is 3.57%.

`Cc1cccc2nc(-c3cccc(-c4ccc(NC(=O)Nc5ccc(Cl)c(Cl)c5)cc4)c3)[nH]c12`: the IFI was 7.07%.
